This is a sample that favours compounds with a hit; in the whole collection about 1.8% have one here.
PrPC surface inh = inhibitors of human cell surface prion protein PrPC; TR-FRET read-out; 370,000 compounds, 0.43% hits; inhibition, % at 13.8 µM; P04156; AID 720596; in the data active means inhibition above about 24%; further: 0% = median of the test wells and 100% = reference compound wells
PfHsp40 yeast = compounds rescuing yeast from Plasmodium falciparum HSP40 toxicity. 340,000 compounds, 0.68% hits. AID 504582. S. cerevisiae expressing PfHsp40, growth rescue, ATP luminescence. growth rescue, % at 12.5 µM; in the data active means growth rescue above about 28%, passing the limit was not always enough;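 further: yeast W303a lacking pdr1 and pdr3 grown in galactose medium; growth measured after three days at 30 °C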
Sa ugtP lethal = growth inhibition of S. aureus ugtP deletion strain | S. aureus RN4220 ugtP deletion, OD600 growth, 16 h | growth inhibition, % (test concentration not listed) | 330,000 compounds, 0.54% hits; in the data active means growth inhibition above about 68%;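 further: plate controls were untreated wells for no effect and antibiotic for full effect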
DUSP3 inh = DUSP3 (human) phosphatase inhibition. P51452. recombinant VHR phosphatase, pNPP absorbance. inhibition, % at 13.3 µM. 290,000 compounds, 0.52% hits; in the data active means inhibition above about 50%
Target sequence (P51452 whole entry, looked up): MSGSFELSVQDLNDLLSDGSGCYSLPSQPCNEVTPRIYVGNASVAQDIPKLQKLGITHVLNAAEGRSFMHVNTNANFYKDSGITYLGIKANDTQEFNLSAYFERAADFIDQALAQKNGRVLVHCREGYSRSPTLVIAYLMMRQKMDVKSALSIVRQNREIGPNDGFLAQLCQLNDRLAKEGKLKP
Sa RN4220 lethal = S. aureus RN4220 growth inhibition; OD600, 16 h; inhibition, % (no concentration beside the values); 330,000 compounds, 0.33% hits; AID 1259311; in the data active means inhibition above about 85%;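 further: plate controls were untreated cells for no effect and reference antibiotic for full effect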
The depositor's hits bear a star; u = inconclusive; x = no result shown; + = active, no number.

SMILES	PrPC surface inh	PfHsp40 yeast	Sa ugtP lethal	DUSP3 inh	Sa RN4220 lethal
CC(=O)OC[C@]1(OC(C)=O)C[C@@]23CCC4[C@@](C)(CCC[C@@]4(C)C(=O)O)C2CCC1C3 (some centres undefined)	x	x	-18.7	x	25.9
O=C(c1ccc(CS(=O)Cc2ccc(Cl)cc2)o1)N1CCN(c2ccccc2)CC1 (centres undefined)	-1.7	-0.2	93.8*	-25.6	-5.6
COC(=O)C1=C(C)N(Cc2ccco2)C(=O)NC1c1ccccc1 (centres undefined)	x	x	-15.6	x	1.7
O=C(NC(CO)Cc1ccccc1)c1ccco1 (centres undefined)	x	x	14.6	x	8.4
COc1ccc(/C=C2\Sc3ccc(C(=O)N4CCc5ccccc5C4)cc3N(C)C2=O)cc1	x	x	x	7.8	x
CN(C)C1=NCC(Cc2ccccc2)N1CCc1ccc(F)cc1 (centres undefined)	x	x	3.6	x	1.7
CCc1ccc(Nc2c([N+](=O)[O-])c(=O)oc3ccccc23)cc1	0.0	115.9*	-6.8	9.5	0.3
CC1CCN(C2=NC(=O)C(=Cc3cn(-c4ccccc4)nc3-c3cccc(S(=O)(=O)N(C)C)c3)S2)CC1	x	x	-12.0	x	4.8
COc1ccc(NS(=O)(=O)c2cccc(NC(=NS(=O)(=O)c3ccccc3)c3ccc(F)cc3)c2)cc1	x	x	-2.0	x	16.3
CC(=O)c1ccc(C(=O)Nc2nnc(-c3ccc(Cl)cc3)o2)cc1	16.0	0.1	99.3*	18.1	98.2*
CCOC(=O)c1nnn(CC(=O)Nc2cccc(OC)c2)c1C(=O)OCC	-2.3	-0.2	4.7	10.8	2.0
Cc1nc2c(-c3ccc(Cl)cc3)c(C)[nH]n2c(=O)c1Cc1ccccc1	-0.8	x	99.6*	29.5	99.7*
CC(=NNC(=O)CNC(=O)COc1cccc(C)c1)c1ccco1	x	x	2.2	x	1.6
Cc1ccc(OCC(=O)NN=Cc2c(C)[nH]n(-c3ccccc3)c2=O)c([N+](=O)[O-])c1	x	x	-8.8	x	2.5
CCCCN1C(=N)N(C(CCC)CN2CCCC2CN2C(N)=NCC2Cc2ccccc2)CC1Cc1ccccc1 (centres undefined)	x	x	97.6*	x	81.5
C=C(C)C(=O)Nc1cccc(C2=NOC3(C2)CC(C(N)=O)N(C(=O)CCCCC)C3)c1 (centres undefined)	x	x	-3.3	x	2.6
COC(=O)[C@]1(Cc2ccccc2)NC(c2ccc(-c3ccc(F)cc3)cc2)C2C(=O)N(C)C(=O)C21 (some centres undefined)	x	x	-8.6	x	0.0
Cc1ccc(NC(=O)CSCC(=O)N2CCN(c3cccc(C(F)(F)F)c3)CC2)cc1	1.8	41.3*	9.9	x	0.5
NC(N)=NS(=O)(=O)c1ccc(NC(=S)NC(=O)c2ccccc2)cc1	-6.0	5.6	+	-11.7	92.7
O=C(CCSc1nnc(-c2ccncc2)o1)Nc1cccc(Cl)c1	0.4	-0.1	7.3	34.0	-3.6
CN(C)C1C(=O)C(C(N)=O)=C(O)[C@@]2(O)C(=O)C3=C(O)c4c(O)cccc4[C@@](C)(O)C3C(O)C12 (some centres undefined)	x	x	99.2*	x	99.9*
Cc1occc1C(=O)NC(C)C12CC3CC(CC(C3)C1)C2 (centres undefined)	-0.8	104.7*	-0.7	-14.0	1.7
CC(=O)C(C[N+]1(C)CCCCC1)=NO	x	x	10.9	x	1.4
COc1ccccc1OCc1cc(C(=O)N(C)CCC2CCCCO2)no1 (centres undefined)	-2.1	0.7	9.7	14.5	3.4
COc1ccccc1N(CC(=O)N1CCCCCC1)S(=O)(=O)c1ccc(C)cc1	11.7	0.4	-2.4	50.4*	4.9
SMILES	PrPC surface inh	PfHsp40 yeast	Sa ugtP lethal	DUSP3 inh	Sa RN4220 lethal
CCCCNC(=O)OC1CC2CCN3C(=O)CCC(C)(C)C(C1)C23 (centres undefined)	x	x	-0.3	x	2.6
CC[C@@H](C)[C@@H]1CN([C@@H](CN2CCC[C@H]2CN2C(N)=NC[C@H]2C(C)C)C(C)C)C(=N)N1CCc1ccc(Cl)c(Cl)c1	x	3.1	100.6*	x	100.6*
Cc1cccc(NC(=O)CSc2ccc(-c3ccccn3)nn2)c1C	0.6	200.0*	-2.7	6.7	6.7
CC(C)c1ccc(NC(=O)CCNC(=O)N2CC(=O)Nc3ccccc32)cc1	-1.6	0.0	-3.4	51.2*	-0.9
C#CCCc1cocc1C=[N+]([O-])c1ccc(C(=O)OCC)cc1	x	x	0.9	x	9.8
O=C(C=CNc1ccc(F)cc1)c1cccs1	x	x	-6.2	x	4.3
Nc1nc(SCC(=O)Nc2ccc(S(N)(=O)=O)cc2)n[nH]1	0.6	-0.9	5.9	26.9	-0.8
CCOc1cc(C=NO)ccc1OCc1ccc([N+](=O)[O-])cc1	x	x	9.0	x	7.3
Oc1c(Br)cc(-c2ccccc2)cc1Br	9.3	579.5*	8.4	x	24.0
O=C(/C=C/c1ccccc1Cl)NCCc1ccc(F)cc1	0.7	39.1*	-6.5	-7.9	-3.6
Cc1ccc2cc(C(c3nnnn3Cc3ccccc3)N3CCc4ccccc43)c(=O)[nH]c2c1C (centres undefined)	26.0*	0.4	-10.2	-19.1	8.9
Cc1cc(N2C(=O)C(O)=C(C(=O)c3cc4ccccc4o3)C2c2cccc(Br)c2)no1 (centres undefined)	12.6	2.7	100.2*	5.7	100.4*
CCCCC(=O)NC(=S)Nc1ccc(S(=O)(=O)N2CCCC2)cc1	6.7	0.3	93.6*	-11.7	5.3
CC[n+]1c(/C=C/N(C)c2ccccc2)n(-c2ccccc2)c2ccc(-c3nc4ccccc4s3)cc21	x	u	100.8*	3.6	99.8*
CCC(C)c1ccc(O)c(NC(=S)NC(=O)c2cccnc2)c1 (centres undefined)	10.0	53.6*	7.5	12.0	14.4
Oc1ccc(F)c2cccnc12	-2.3	-1.0	12.2	0.4	23.2
N=c1c2c(ncn1CCN1CCOCC1)Oc1ccc3ccccc3c1C2c1ccccc1 (centres undefined)	2.7	-0.7	-2.5	55.3*	17.3
Cc1ccc(SCCNC(=S)Nc2ccc(C)c(C)c2)cc1	1.0	96.5*	-5.8	8.8	-1.0
O=C1CCCC(=NNC(=O)c2ccc(NS(=O)(=O)c3cccs3)cc2)C1	x	x	1.7	x	3.5
CCCCN1CC(=O)N2C3c4ccccc4OCC3C(c3ccccc3)[C@]2(C)C1=O (some centres undefined)	x	x	6.6	x	9.0
CC(C)c1c(O)ccc2c1CC[C@H]1C(C)(C)CCC[C@]21C	-4.2	111.7*	x	x	x
COc1cc(C=NNC(=O)c2cc(-c3cccn3C)n[nH]2)cc(OC)c1OC	x	x	90.0*	x	51.2
COCC(=O)NCc1ccc2c(c1)cc(C)n2C	-9.0	-0.6	4.2	-11.3	2.0
C=C1CCN(C(CC(C)C)C(=O)NCc2ccco2)S(=O)(=O)c2ccccc21 (centres undefined)	x	x	-1.2	x	6.7
COc1ccc(C2C=CCN(Cc3ccncc3)CC(=O)N2Cc2ccc(F)cc2)cc1 (centres undefined)	x	x	3.4	x	9.3
CC1C(c2ccccc2)OC(c2ccccc2Br)N1C (centres undefined)	x	x	6.5	x	13.8
O=C(O)c1cc(-c2ccc(-c3c(-c4ccc5c(c4)OCO5)noc3-c3ccsc3)cc2)nc2ccccc12	0.4	2.5	93.7*	12.7	96.3*

Source: PubChem BioAssay (several laboratories)
